Assay results as given in PubChem BioAssay.
Records with an inconclusive call do not appear. Activity calls are given as the source filed them. Unless noted, the limit is not given here; nearly all actives have AC50 up to about 26 µM.

Tests used:
[1] = target: NAD(+) hydrolase SARM1 (Homo sapiens) (UniProt Q6SZW1); assay: blocking NAD cleavage by SARM1 SAM-TIR – cell lysate, NAD-Glo luminescence (AID 1508614;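 active = compound whose remaining NAD level is above about 45 nM, limit read from the data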;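 also: higher remaining NAD means stronger inhibition of SARM1 NADase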); details: SAM-TIR HEK293T lysate NADase, at 1 µM, stronger effect = higher value
Chain of NAD(+) hydrolase SARM1 (Homo sapiens) (Q6SZW1 whole entry, looked up): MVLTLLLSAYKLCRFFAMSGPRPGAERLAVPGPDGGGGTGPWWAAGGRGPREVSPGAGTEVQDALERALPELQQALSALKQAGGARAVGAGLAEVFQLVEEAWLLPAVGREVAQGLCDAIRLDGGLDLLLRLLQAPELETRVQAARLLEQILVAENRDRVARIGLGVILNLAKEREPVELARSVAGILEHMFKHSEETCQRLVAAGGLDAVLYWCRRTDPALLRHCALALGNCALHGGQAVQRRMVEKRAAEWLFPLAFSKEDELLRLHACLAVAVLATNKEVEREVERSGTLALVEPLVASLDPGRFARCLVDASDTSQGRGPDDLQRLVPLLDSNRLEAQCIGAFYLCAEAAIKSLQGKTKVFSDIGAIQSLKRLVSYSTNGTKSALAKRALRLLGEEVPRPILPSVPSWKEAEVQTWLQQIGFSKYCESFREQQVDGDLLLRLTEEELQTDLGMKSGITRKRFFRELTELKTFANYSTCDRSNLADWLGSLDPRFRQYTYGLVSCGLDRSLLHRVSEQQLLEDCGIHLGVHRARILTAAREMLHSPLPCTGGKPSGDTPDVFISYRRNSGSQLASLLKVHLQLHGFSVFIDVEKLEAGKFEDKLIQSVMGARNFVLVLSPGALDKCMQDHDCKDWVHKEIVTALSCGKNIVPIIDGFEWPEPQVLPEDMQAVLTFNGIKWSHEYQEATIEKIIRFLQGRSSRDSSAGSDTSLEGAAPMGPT

[2] = blockers of polyQ-driven CASP3 activation – cell-based (AID 1583); details: polyglutamine-induced caspase-3 activation, cell assay; stronger effect = higher value;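 tested at 10 µM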
[3] = GFP-Q80 aggregate reduction, neuronal-like cells, cell-based, NGF-treated PC12, GFPQ80 (AID 1614); details: PC12 NGF-treated GFP-polyQ80 inclusion reduction;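 also: lower means fewer inclusions and 0 means no inclusions at all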
[4] = target: ATP-dependent translocase ABCB1 (Homo sapiens) (UniProt P08183); assay: P-glycoprotein substrate transport blockade – cell-based (AID 377; in the data active = fluorescence slope change above about 50%); details: MDR1-expressing cells, fluorescent substrate accumulation slope; stronger effect = higher value; concentration not given here
Chain of ATP-dependent translocase ABCB1 (Homo sapiens) (P08183 whole entry, looked up): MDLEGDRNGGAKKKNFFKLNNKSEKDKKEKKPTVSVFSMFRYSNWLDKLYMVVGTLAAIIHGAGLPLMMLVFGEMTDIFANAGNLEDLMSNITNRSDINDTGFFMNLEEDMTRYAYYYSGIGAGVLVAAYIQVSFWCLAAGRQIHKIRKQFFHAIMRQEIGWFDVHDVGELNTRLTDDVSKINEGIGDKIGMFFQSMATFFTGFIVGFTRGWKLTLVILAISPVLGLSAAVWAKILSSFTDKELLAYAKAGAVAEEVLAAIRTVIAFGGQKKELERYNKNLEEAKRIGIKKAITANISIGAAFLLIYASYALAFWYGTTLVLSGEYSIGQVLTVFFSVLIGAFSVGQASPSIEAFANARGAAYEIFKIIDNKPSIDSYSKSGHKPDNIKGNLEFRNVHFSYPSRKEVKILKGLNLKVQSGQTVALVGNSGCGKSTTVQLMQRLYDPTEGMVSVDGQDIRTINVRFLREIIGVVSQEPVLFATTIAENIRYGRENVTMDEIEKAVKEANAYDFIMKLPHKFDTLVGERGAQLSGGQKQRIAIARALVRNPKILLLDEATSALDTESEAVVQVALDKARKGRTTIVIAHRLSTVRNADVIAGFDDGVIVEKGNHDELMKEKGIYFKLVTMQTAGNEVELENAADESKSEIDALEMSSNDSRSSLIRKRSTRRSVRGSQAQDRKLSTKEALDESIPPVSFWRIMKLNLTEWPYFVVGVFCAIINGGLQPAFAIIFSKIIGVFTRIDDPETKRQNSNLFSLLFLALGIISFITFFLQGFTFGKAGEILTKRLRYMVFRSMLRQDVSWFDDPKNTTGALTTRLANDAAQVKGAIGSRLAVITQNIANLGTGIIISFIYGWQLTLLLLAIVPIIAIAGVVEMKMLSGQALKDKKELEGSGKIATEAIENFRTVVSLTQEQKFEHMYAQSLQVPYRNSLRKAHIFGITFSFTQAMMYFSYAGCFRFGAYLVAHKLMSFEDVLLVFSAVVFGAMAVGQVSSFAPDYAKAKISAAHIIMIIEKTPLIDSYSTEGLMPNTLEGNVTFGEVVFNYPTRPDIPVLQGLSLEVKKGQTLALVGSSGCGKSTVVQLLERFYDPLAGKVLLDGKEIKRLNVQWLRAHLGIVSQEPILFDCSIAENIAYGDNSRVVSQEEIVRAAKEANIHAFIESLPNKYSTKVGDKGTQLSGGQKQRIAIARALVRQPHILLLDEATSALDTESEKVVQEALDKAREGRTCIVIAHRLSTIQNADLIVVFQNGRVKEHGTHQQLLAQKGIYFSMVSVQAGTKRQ

[5] = target: Huntingtin (Homo sapiens) (UniProt P42858); assay: mutant huntingtin aggregation blockers – QA1, dose response (AID 1584); details: in vitro mutant huntingtin aggregation assay; confirmation test; at 10 µM; stronger effect = lower value
Chain of Huntingtin (Homo sapiens) (P42858 whole entry, looked up): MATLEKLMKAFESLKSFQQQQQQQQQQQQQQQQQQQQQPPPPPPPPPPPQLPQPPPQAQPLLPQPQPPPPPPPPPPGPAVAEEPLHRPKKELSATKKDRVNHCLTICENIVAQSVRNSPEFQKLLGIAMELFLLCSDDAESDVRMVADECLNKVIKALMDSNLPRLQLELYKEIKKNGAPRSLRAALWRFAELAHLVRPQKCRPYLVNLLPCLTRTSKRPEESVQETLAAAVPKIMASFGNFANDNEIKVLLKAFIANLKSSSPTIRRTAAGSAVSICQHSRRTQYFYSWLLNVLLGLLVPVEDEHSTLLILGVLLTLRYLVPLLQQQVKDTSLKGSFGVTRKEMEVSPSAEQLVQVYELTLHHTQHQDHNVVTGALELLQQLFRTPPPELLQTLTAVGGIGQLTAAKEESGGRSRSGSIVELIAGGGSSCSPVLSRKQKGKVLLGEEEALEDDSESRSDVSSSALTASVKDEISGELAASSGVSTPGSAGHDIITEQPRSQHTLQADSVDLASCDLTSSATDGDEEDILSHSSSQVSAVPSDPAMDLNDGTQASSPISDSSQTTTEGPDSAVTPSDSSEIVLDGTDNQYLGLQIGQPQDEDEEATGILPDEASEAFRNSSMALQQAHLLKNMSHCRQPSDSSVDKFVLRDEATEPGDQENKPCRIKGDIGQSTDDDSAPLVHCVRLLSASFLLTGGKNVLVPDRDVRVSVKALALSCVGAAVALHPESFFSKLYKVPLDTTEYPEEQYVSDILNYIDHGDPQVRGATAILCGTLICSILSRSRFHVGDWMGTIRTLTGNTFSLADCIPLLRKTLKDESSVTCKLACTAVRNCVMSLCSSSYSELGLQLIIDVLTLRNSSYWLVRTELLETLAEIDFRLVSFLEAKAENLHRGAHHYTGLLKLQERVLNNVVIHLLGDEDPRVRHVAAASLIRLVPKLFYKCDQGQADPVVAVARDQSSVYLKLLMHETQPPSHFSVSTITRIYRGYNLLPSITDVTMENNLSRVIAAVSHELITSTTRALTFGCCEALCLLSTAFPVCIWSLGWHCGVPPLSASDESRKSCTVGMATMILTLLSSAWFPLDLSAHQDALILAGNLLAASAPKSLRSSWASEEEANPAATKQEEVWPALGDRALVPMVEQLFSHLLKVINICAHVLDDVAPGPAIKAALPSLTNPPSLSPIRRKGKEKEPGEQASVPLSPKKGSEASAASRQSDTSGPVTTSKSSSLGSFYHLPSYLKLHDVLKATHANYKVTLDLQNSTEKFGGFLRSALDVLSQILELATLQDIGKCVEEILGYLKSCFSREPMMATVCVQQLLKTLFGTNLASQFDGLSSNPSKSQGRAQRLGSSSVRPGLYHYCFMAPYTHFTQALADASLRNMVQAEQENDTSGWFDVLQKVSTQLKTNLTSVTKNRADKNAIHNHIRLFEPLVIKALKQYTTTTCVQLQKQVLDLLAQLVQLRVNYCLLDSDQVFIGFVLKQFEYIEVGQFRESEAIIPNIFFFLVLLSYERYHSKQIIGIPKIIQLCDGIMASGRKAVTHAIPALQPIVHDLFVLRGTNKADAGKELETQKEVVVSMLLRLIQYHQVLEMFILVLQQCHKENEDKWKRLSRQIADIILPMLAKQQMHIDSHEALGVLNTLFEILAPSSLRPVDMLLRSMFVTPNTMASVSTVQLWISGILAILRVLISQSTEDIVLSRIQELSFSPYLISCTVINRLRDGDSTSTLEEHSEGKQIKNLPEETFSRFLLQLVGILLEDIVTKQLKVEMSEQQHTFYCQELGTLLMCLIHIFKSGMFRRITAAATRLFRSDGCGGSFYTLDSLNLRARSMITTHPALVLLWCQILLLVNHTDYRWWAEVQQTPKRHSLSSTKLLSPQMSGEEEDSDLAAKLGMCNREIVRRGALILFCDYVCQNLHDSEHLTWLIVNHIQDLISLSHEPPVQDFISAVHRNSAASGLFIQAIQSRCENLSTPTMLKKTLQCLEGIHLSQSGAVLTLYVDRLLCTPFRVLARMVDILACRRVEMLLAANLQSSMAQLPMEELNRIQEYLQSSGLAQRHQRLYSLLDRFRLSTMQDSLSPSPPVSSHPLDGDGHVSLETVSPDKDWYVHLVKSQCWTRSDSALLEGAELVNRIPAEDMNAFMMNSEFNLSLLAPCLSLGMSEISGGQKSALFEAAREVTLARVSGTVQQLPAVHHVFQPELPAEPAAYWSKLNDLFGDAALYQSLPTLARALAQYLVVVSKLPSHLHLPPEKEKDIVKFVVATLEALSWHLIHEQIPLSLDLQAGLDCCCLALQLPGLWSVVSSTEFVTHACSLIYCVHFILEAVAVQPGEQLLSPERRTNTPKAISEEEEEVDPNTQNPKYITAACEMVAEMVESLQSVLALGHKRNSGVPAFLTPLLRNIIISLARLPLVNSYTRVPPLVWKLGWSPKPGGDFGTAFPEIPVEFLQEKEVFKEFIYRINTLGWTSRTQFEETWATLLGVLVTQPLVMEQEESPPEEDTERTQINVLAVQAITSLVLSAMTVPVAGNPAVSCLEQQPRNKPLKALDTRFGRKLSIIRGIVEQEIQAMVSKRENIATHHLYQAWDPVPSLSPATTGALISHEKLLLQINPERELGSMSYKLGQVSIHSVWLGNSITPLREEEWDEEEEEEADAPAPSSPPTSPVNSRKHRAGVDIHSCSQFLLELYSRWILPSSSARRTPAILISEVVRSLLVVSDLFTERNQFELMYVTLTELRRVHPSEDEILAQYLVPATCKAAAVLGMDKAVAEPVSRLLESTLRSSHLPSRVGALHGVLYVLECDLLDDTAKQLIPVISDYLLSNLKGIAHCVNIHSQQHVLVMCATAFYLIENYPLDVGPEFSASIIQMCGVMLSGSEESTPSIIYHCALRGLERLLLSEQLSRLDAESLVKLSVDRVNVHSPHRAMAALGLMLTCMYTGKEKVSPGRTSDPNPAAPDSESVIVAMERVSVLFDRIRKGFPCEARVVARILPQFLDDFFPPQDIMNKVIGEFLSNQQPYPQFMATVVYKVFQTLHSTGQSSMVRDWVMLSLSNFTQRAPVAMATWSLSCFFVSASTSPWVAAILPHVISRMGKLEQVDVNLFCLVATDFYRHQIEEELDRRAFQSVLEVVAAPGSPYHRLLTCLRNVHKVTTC

[6] = rescue of PC12 cells from polyQ htt toxicity – LDH release (AID 1610); details: PC12 mutant huntingtin toxicity, final LDH at 4 uM, stronger effect = lower value
[7] = blockers of MitoPT in mitochondria (AID 1580; call rule not given here); details: isolated mitochondria, permeability transition inhibition
[8] = viability loss in pontine glioma line – cell-based, JHH-DIPG-1, MIPE4.0, CellTiter-Glo, qHTS, dose response (AID 1347062; cut-off not given, nearly all actives have AC50 up to about 27 µM;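 as to AC50: cells exposed to compound for two days before readout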); details: JHH-DIPG-1 viability, CellTiter-Glo ATP luminescence
[9] = viability loss in pontine glioma line – cell-based, SU-DIPG-IV, MIPE4.0, CellTiter-Glo, qHTS, dose response (AID 1347063; cut-off not given, nearly all actives have AC50 up to about 30 µM;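 also: compound exposure lasted 48 hours before the viability readout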); details: CellTiter-Glo ATP luminescence
[10] = viability loss in pontine glioma line – cell-based, SU-DIPG-XIII, MIPE4.0, CellTiter-Glo, qHTS, dose response (AID 1347061; cut-off not given, nearly all actives have AC50 up to about 37 µM;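 also: cells exposed to compound for 48 hours before readout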); details: CellTiter-Glo ATP luminescence
[11] = viability loss in pontine glioma line – cell-based, SU-DIPG-XIII, MIPE5.0, CellTiter-Glo, qHTS, dose response (AID 1347064; cut-off not given, nearly all actives have AC50 up to about 23 µM); details: CellTiter-Glo ATP luminescence
[12] = viability loss in pontine glioma line – cell-based, SU-DIPG-XXV, MIPE5.0, CellTiter-Glo, qHTS, dose response (AID 1347065); details: CellTiter-Glo ATP luminescence;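 also: cells exposed to compound for 48 hours before ATP readout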
[13] = JHH-DIPG-1 glioma cell viability, MIPE5.0 library, CellTiter-Glo luminescence, qHTS (AID 1347067); details: JHH-DIPG-1 glioma viability, CellTiter-Glo ATP luminescence;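 also: cells exposed to compound for 48 hours before readout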
[14] = growth inhibition of DIPG cells – cell-based, MIPE5.0 library, qHTS (AID 1347068; cut-off not given, nearly all actives have IC50 up to about 30 µM); details: SU-DIPG-XXV viability
[15] = chitosan synthesis blockers in C. neoformans – flow cytometry, Cibacron Brilliant Red staining (AID 1347148; call rule not given here;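 also: compound exposure lasted three days at 37 degrees C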); details: Cryptococcus neoformans chitosan, stronger effect = lower value; at 10 µM unless noted
[16] = viability loss in pontine glioma line – cell-based, SU-DIPG-XVII, MIPE5.0, CellTiter-Glo, qHTS, dose response (AID 1347060); details: CellTiter-Glo ATP luminescence
[17] = growth inhibition of DIPG cells – cell-based, MIPE4.0 library, CellTiter-Glo luminescence, qHTS (AID 1347066; cut-off not given, nearly all actives have AC50 up to about 30 µM;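 also: cells exposed to compound for 48 hours before readout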); details: SU-DIPG-VI viability, CellTiter-Glo ATP luminescence

Q: For CC(CC(C(N)=O)(c1ccccc1)c1ccccc1)N(C)C (centres undefined), which remaining NAD [1] is on record?
A: 10 nM (inactive)

Q: Which results are given for CCC(C)C(=O)O[C@H]1[C@H](O)C2C(CN3CC(C)CCC3[C@@]2(C)O)C2C[C@]34O[C@]5(O)C(OC(=O)C(C)(O)CC)CC[C@@]3(C)C5C(OC(C)=O)[C@@H](OC(C)=O)C4[C@@]21O (some centres undefined)?
A: inhibition [2]: -14%; inclusion score [3]: 2

Q: Which fluorescence slope change [4] does the source give for C[N+]1(C)CCOC(O)(c2ccc(-c3ccc(C4(O)C[N+](C)(C)CCO4)cc3)cc2)C1 (centres undefined) here?
A: 1.8% (inactive)

Q: Which results are given for CC(C)=CCCC1(C)C=Cc2c(O)c3c(c(CC=C(C)C)c2O1)OC12C(=CC4CC1C(C)(C)OC2(C/C=C(/C)C(=O)O)C4=O)C3=O (centres undefined)?
A: inhibition [2]: 78.5%; aggregation ratio [5]: 0.274; normalised LDH release [6]: 0.491

Q: For CC[C@H]1CN2CCC1C[C@@H]2[C@@H](O)c1ccnc2ccc(OC)cc12 (some centres undefined), which inhibition [2] is on record?
A: -3.48%

Q: What about the inclusion score [3] of the same compound?
A: 2

Q: For CC(=O)OCC1=C(C(=O)O)N2C(=O)[C@@H](NC(=O)CCCC(N)C(=O)O)C2SC1 (some centres undefined), which inhibition [2] is on record?
A: 10.9%

Q: And the inclusion score [3]?
A: 2

Q: With CN1CC(CNC(=O)OCc2ccccc2)CC2c3cccc4c3c(cn4C)CC21 (centres undefined) as the compound, how does the inhibition [2] read?
A: -46%

Q: For CCCCC[C@H]1C(=O)O[C@H](C)[C@H](NC(=O)c2cccc(NC=O)c2O)C(=O)O[C@@H](C)[C@@H]1OC(=O)CC(C)C, which EC50 [7] is on record?
A: 0.3 µM (active)

Q: And the inhibition [2]?
A: 29.9%

Q: With C[C@]12CCC(=O)C=C1CCC1C2CC[C@@]2(C)C1CC[C@@H]2O (some centres undefined) as the compound, how does the inhibition [2] read?
A: -4.21%

Q: With CCNC1(c2cccs2)CCCCC1=O (centres undefined) as the compound, how does the remaining NAD [1] read?
A: 10 nM (inactive)

Q: For COc1cc2c(c(OC)c1OC)-c1ccc(O)c(=O)cc1C(N)CC2 (centres undefined), which fluorescence slope change [4] is on record?
A: 63.7% (active)

Q: Which AC50 [8] does the source give for c1ccc(CCCN2CCN(CCOC(c3ccccc3)c3ccccc3)CC2)cc1 here?
A: 20.9 µM (active)

Q: And the AC50 [9]?
A: 23.5 µM (active)

Q: Which remaining NAD [1] does the source give for CCC1(CC)C(=O)NC(=O)NC1=O here?
A: 10 nM (inactive)

Q: Which outcome [10] does the source give for C/C(O)=C(\C#N)C(=O)Nc1cc(Br)ccc1Br here?
A: inactive

Q: What about the outcome [8] of the same compound?
A: inactive

Q: What about the outcome [11] of the same compound?
A: inactive

Q: What about the outcome [12] of the same compound?
A: inactive

Q: And the outcome [13]?
A: inactive

Q: And the outcome [14]?
A: inactive

Q: What about the fold fluorescence [15] of the same compound?
A: 3.51 [at 138.9 µM] (inactive)

Q: For COC(=O)[C@@H](N)CCCN=C(N)N[N+](=O)[O-], which outcome [16] is on record?
A: inactive

Q: And the outcome [8]?
A: inactive

Q: And the outcome [11]?
A: inactive

Q: And the outcome [12]?
A: inactive

Q: And the outcome [17]?
A: inactive

Q: What about the outcome [13] of the same compound?
A: inactive

Q: What about the outcome [14] of the same compound?
A: inactive

Q: And the fold fluorescence [15]?
A: 4.22 [at 214.4 µM] (inactive)

Q: For Oc1ccc2c3c1O[C@H]1c4[nH]c5c(c4C[C@@]4(O)[C@@H](C2)N(CC2CC2)CC[C@]314)C[C@@]1(O)[C@H]2Cc3ccc(O)c4c3[C@@]1(CCN2CC1CC1)[C@H]5O4, which outcome [10] is on record?
A: inactive

Q: What about the outcome [8] of the same compound?
A: inactive

Q: What about the outcome [9] of the same compound?
A: inactive

Q: And the outcome [17]?
A: inactive

Q: With O=C(O)CCCO as the compound, how does the remaining NAD [1] read?
A: 10 nM (inactive)

Q: Which remaining NAD [1] does the source give for COC(=O)C(c1ccccc1)C1CCCCN1 (centres undefined) here?
A: 10 nM (inactive)

Q: With C[C@]12N[C@H](Cc3ccccc31)c1ccccc12 as the compound, how does the fluorescence slope change [4] read?
A: 55.9% (active)

Q: For CC(=O)O[C@H]1C[C@H](O[C@H]2[C@@H](O)C[C@H](O[C@H]3[C@@H](O)C[C@H](O[C@H]4CC[C@@]5(C)C(CCC6C5C[C@@H](O)[C@]5(C)[C@@H](C7=CC(=O)OC7)CC[C@]65O)C4)O[C@@H]3C)O[C@@H]2C)O[C@H](C)[C@H]1O[C@@H]1O[C@H](CO)[C@@H](O)[C@H](O)[C@H]1O (some centres undefined), which inclusion score [3] is on record?
A: 3

Q: Which outcome [16] does the source give for O=C(N[C@H]1CN2CCC1CC2)c1ccc(Cl)cc1 here?
A: inactive

Q: And the outcome [8]?
A: inactive

Q: And the outcome [9]?
A: inactive

Q: And the outcome [11]?
A: inactive

Q: What about the outcome [12] of the same compound?
A: inactive

Q: And the outcome [13]?
A: inactive

Q: And the outcome [14]?
A: inactive

Q: For O=C1CN=C(c2ccccc2Cl)c2cc([N+](=O)[O-])ccc2N1, which inhibition [2] is on record?
A: 12.9%

Q: What about the inclusion score [3] of the same compound?
A: 2

Q: For c1ccc2c(c1)[I+]c1ccccc1-2, which fold fluorescence [15] is on record?
A: 9.07 [at 179.1 µM] (inactive)

Q: Which fluorescence slope change [4] does the source give for c1cncc(C2=NCCC2)c1 here?
A: 24.1% (inactive)
